Screening data deposited in PubChem BioAssay by Broad Institute.
The sample as a whole holds a higher share of hits than the screen did.
IDE exosite inh: exo-site inhibitors of human insulin-degrading enzyme. z-score at 20 µM. 6.3% of 17,000 active. AID 1259349. P14735. purified IDE, FL-6b probe fluorescence polarization; stronger effect = lower value;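 active = z-score of -3 or lower, meaning strong loss of probe binding signal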;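 also: His-tagged human IDE residues 42-1019 made in E. coli with 30 nM FL-6b probe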
Target sequence (P14735 42-1019 limits assumed): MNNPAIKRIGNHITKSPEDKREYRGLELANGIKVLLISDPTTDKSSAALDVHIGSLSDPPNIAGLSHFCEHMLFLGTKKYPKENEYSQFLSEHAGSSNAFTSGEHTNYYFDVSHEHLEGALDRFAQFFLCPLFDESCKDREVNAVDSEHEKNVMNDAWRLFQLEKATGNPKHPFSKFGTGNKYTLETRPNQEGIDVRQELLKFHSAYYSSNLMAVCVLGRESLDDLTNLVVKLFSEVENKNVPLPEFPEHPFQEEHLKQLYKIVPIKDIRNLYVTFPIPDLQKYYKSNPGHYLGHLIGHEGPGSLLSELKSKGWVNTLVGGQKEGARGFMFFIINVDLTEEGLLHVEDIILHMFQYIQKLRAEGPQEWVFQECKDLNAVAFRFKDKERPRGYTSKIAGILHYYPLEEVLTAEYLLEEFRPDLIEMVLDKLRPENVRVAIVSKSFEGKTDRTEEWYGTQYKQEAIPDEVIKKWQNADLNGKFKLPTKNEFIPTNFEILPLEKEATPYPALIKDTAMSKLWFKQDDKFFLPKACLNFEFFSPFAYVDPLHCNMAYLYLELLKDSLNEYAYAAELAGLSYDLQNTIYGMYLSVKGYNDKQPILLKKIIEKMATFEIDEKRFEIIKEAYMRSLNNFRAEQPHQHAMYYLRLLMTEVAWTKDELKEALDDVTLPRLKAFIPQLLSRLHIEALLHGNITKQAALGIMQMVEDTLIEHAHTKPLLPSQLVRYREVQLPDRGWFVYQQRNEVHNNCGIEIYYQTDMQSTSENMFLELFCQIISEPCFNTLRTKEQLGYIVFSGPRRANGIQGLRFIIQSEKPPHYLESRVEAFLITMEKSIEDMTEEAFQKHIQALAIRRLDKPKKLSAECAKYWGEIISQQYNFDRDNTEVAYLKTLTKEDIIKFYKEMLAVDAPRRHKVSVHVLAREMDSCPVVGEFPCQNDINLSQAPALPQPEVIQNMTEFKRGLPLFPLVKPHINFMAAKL
The depositor's hits bear a star; ! = not confirmed by another sample.

SMILES | IDE exosite inh
CCS(=O)(=O)N1CC2(CN(C(=O)c3cccnc3)C2)c2c(n(C)c3cc(OC)ccc23)[C@H]1CO | 1
COc1cccc(-c2ccc(C3[C@@H]4CN(C(=O)c5cnccn5)C[C@H]3N4)cc2)c1 (stereo partly specified) | -8.7*!
O=C([C@H]1[C@H](CO)[C@H]2Cn3c(cccc3=O)[C@@H]1N2S(=O)(=O)c1ccccc1F)N1CCCCC1 | 0.14
CCCNC(=O)N1CC2(CCN(C(=O)C3CCOCC3)CC2)c2c([nH]c3cc(OC)ccc23)[C@@H]1CO | -0.67
COc1ccccc1-c1ccccc1[C@H]1[C@@H](CO)N(C(=O)C2CCC2)[C@H]1C#N | 2.7
CCS(=O)(=O)NCC[C@@H]1CC[C@@H](NC(=O)Nc2cc(Cl)cc(Cl)c2)[C@H](CO)O1 | 0.65
O=S(=O)(c1ccccc1F)N1CCCCN2[C@H](C1)[C@H](c1ccc(-c3cccnc3)cc1)[C@@H]2CO | -0.54
CC(C)c1cccc(NC(=O)C[C@H]2CC[C@H]3[C@@H](COc4ccc(NC(=O)c5cnccn5)cc4C(=O)N3C)O2)c1 | -0.24
COc1cc(CN2[C@@H]3CNC[C@H]2C3c2ccc(-c3ccc(C#N)cc3)cc2)cc(OC)c1 (stereo partly specified) | 0.45
N#C[C@H]1[C@@H](c2ccc(C3=CCCC3)cc2)[C@@H](CO)N1C(=O)c1ccccn1 | 0.95
COc1ccccc1-c1ccc([C@H]2[C@@H](C#N)N(C(=O)C3CCC3)[C@H]2CO)cc1 | -5*
O=C(Nc1cccc(F)c1)N1CCCCN2[C@@H](CO)[C@H](c3ccc(C#Cc4cccnc4)cc3)[C@@H]2C1 | 0.046
COc1cccc(-c2ccc([C@@H]3[C@@H](CO)N4CCCCN(S(=O)(=O)c5cn(C)cn5)C[C@@H]34)cc2)c1 | -14*
CCNC(=O)C[C@@H]1CC[C@@H]2[C@H](COC[C@@H](O)CN2C(=O)C2CCCC2)O1 | 0.68
CC(C)NC(=O)N(C)C[C@@H]1Oc2ccc(NC(=O)Cc3ccccc3)cc2CC(=O)N([C@H](C)CO)C[C@H]1C | 1.8
O=S(=O)(c1ccccc1F)N1CCCCN2[C@H](CO)[C@H](c3ccc(-c4cccnc4)cc3)[C@H]2C1 | -0.75
COc1cccc(-c2ccc([C@H]3[C@H](CO)N4CCCCN(C(=O)c5ccc(F)cc5)C[C@@H]34)cc2)c1 | -2
OC[C@@H]1[C@H](c2ccc(/C=C/c3ccccc3)cc2)[C@H]2CN(Cc3cncnc3)CCCCN12 | -4.4*
Cc1cccc(-c2ccc([C@@H]3[C@H](CO)N4CCCCN(S(=O)(=O)c5ccccc5C)C[C@@H]34)cc2)c1 | -11*
N#C[C@H]1[C@@H](c2ccccc2C2=CCCCC2)[C@@H](CO)N1C(=O)Cc1ccncc1 | 1.1
COc1ccccc1NC(=O)N1CCCCN2[C@H](CO)[C@H](c3ccc(-c4cccc(C)c4)cc3)[C@H]2C1 | -1.5
O=C(CCN1CCCCC1)NCC[C@H]1CC[C@@H](NS(=O)(=O)c2cccc(Cl)c2)[C@H](CO)O1 | -0.58
O=C1CN(Cc2ccccc2)C[C@H]2[C@@H](c3ccc(Br)cc3)[C@@H](CO)N12 | -0.04
C[C@H]1CCCCO[C@H](CN(C)C(=O)c2ccncc2)[C@@H](C)CN([C@@H](C)CO)C(=O)c2cc(NS(=O)(=O)c3cccs3)ccc2O1 | 0.086
COc1ccc2c3c([nH]c2c1)[C@H](CO)N(Cc1cccc(F)c1)CC31CCN(C(C)=O)CC1 | -6.6*
SMILES | IDE exosite inh
O=C(NCC1CC1)[C@H]1[C@H](CO)[C@H]2Cn3c(ccc(-c4ccccc4F)c3=O)[C@@H]1N2Cc1cncnc1 | -0.78
COc1cccc(-c2ccc([C@@H]3[C@@H](CO)N4C(=O)CN(C(=O)c5ccncc5)C[C@@H]34)cc2)c1 | -2.8
CCCNC(=O)N1CC(=O)N2[C@H](C1)[C@@H](c1ccc(-c3ccc(C)cc3)cc1)[C@@H]2CO | -2.4
CN(C)CC#Cc1ccc([C@@H]2[C@@H](CO)N3CCCCN(C(=O)Nc4ccc(F)cc4)C[C@H]23)cc1 | 1.9
CCS(=O)(=O)N1CC2(CN(Cc3ccccc3F)[C@H](CO)c3[nH]c4cc(OC)ccc4c32)C1 | -1.4
CC(C)CC#Cc1ccc([C@@H]2[C@H](CO)N3C(=O)CN(C(=O)Cc4ccccc4)C[C@@H]23)cc1 | 4
CCC(=O)N1CC(=O)N2[C@H](CO)[C@@H](c3ccc(-c4ccccc4F)cc3)[C@@H]2C1 | -5.2*
CN(C)C(=O)c1ccc(-c2ccccc2[C@H]2[C@@H](CO)N(C(=O)C3CC3)[C@H]2C#N)cc1 | -0.42
Cc1nn(C)cc1NC(=O)C[C@H]1CC[C@@H]2[C@H](COc3ccc(NC(=O)C4CCOCC4)cc3C(=O)N2C)O1 | -1.2
O=C(c1ccc(F)cc1)N1CC(=O)N2[C@H](C1)[C@@H](c1ccc(C#CC3CCCCC3)cc1)[C@@H]2CO | 2.3
O=C(CN1CCOCC1)N1CC(=O)N2[C@@H](CO)[C@H](c3ccc(/C=C/c4ccccc4)cc3)[C@@H]2C1 | -8.2*
CC(C)(O)C#Cc1ccc([C@H]2[C@@H](CO)N3CCCCN(C(=O)c4cccnc4)C[C@H]23)cc1 | 2
CCS(=O)(=O)N1CC(=O)N2[C@H](CO)[C@@H](c3ccc(C#CCc4ccccc4)cc3)[C@@H]2C1 | 1.7
COc1ccccc1C#Cc1ccc([C@H]2[C@@H](CO)N3CCCCN(CCC(F)(F)F)C[C@@H]23)cc1 | -6.9*
CS(=O)(=O)N1[C@H](C#N)[C@@H](c2ccc(C#Cc3cccc(F)c3)cc2)[C@H]1CO | -2.1
OC[C@H]1[C@@H](c2ccc(-c3ccc(F)cc3)cc2)[C@H]2CN(Cc3cccnc3)CCCCN21 | 3.4
Cc1cccc(-c2ccc(C3[C@@H]4CN(Cc5cccc(F)c5)C[C@H]3N4)cc2)c1 (stereo partly specified) | -0.44
O=C(Nc1ccc(F)cc1)N1CC(=O)N2[C@H](CO)[C@@H](c3ccc(Br)cc3)[C@@H]2C1 | -1.1
CC(C)(O)C#Cc1ccc([C@H]2[C@@H](CO)N3CCCCN(S(C)(=O)=O)C[C@H]23)cc1 | 0.27
CC(C)(O)C#Cc1cccc(-c2nc(C(=O)O)cc3c2[C@H](CCO)N(S(=O)C(C)(C)C)C3)c1 (stereo partly specified) | -0.11
C[C@@H]1CN([C@@H](C)CO)C(=O)CCCn2nncc2CO[C@H]1CN(C)C(=O)NC1CCCC1 | -0.48
N#C[C@@H]1[C@H](c2ccccc2)[C@@H](CO)N1C(=O)CN1CCOCC1 | 1.6
O=C(CC1CC1)N1CC(=O)N2[C@@H](CO)[C@@H](c3ccc(-c4ccccc4)cc3)[C@@H]2C1 | -4.8*
CCCNC(=O)N1C[C@H](O)COC[C@@H]2O[C@@H](CC(=O)OC)CC[C@H]21 | -0.55
O=C(c1ccc2c(c1)OCO2)N1C[C@@H]2N[C@H](C1)C2c1ccc(-c2ccccc2F)cc1 (stereo partly specified) | -2.8
SMILES | IDE exosite inh
O=C(CC1CC1)N1CC2(C1)[C@H](c1ccccc1)[C@H](CO)N2Cc1ccccn1 | -1.2
CN1C(=O)c2cc(NS(=O)(=O)c3ccccc3Cl)ccc2OC[C@H]2O[C@@H](CC(=O)Nc3cc(F)ccc3F)CC[C@@H]21 | -0.77
C/C=C/c1ccc([C@H]2[C@@H](CO)N(C(=O)NCCC)[C@H]2CNC(=O)C2CC2)cc1 | 4.3
O=C(Nc1ccccc1F)N1CCCCN2[C@H](C1)[C@@H](c1ccc(C#Cc3cccnc3)cc1)[C@@H]2CO | -5.1*
CC[C@@H]1C/C=C\C[C@H](c2ccc(OC)cc2OC)NC(=O)[C@H](C)CC(=O)N1 | -0.61
O=C(NC1CCCCC1)N1CC(=O)N2[C@@H](CO)[C@@H](c3ccc(C4=CCCC4)cc3)[C@@H]2C1 | 2.3
C/C=C/c1ccc(C2[C@@H]3CN(C(=O)Cc4ccccc4)C[C@H]2N3)cc1 (stereo partly specified) | 2.2
O=C(c1ccc2c(c1)OCO2)N1C[C@@H]2N[C@H](C1)C2c1ccc(/C=C/c2ccccc2)cc1 (stereo partly specified) | -0.41
